Assay results reported in PubChem BioAssay (EPA / NIEHS).
Calls of active or inactive are those of the source. The calls were made as follows: active = hit-call score of the fitted dose curve at least 0.9, where 1 is the maximum; inactive = score below 0.9.

Read-out: Thyroid Hormone Responsive (THRSP), THRSP (gene 7069)
Assay: LTEA_HepaRG_THRSP: Life Technologies and Expression Analysis (LTEA) Assay for Thyroid Hormone Responsive (THRSP) using HepaRG (AID 2283536)
Details: mRNA level, 48 h; actives raise or lower the signal
Method: LTEA_HepaRG is a cell based, multiplexed-readout assay that uses HepaRG, a human liver cell line, with measurements taken at 48 hours after chemical dosing on a 96-well plate.LTEA_HepaRG_THRSP is one of 102 assay component(s) measured in the LTEA HepaRG cell culture assay. It is a marker of NR mediated metabolism.Data from the assay component LTEA_HepaRG_THRSP was analyzed into 1 endpoint. This assay endpoint, LTEA_HepaRG_THRSP, was analyzed with bidirectional fitting relative to DMSO as the negative control and baseline of activity. Using a type of inducible reporter, measures of mRNA induction for gain or loss-of-signal activity can be used to understand regulation of transcription factor activity. To generalize the intended target to other relatable targets, this assay endpoint is annotated to the growth factor intended target family, where the subfamily is NR mediated metabolism.
A total of 1060 chemcials from the ToxCast library were tested in eight-point concentration-response experiments. Cell culture and cytotoxicity assays were conducted at Thermo Fisher Scientific's Custom Services facility (Madison, WI). A single lot of human HepaRG cells (Thermo Fisher Scientific, Frederick, MD) was used for the cell culture experiments. 96-well format collagen type I coated plates of human HepaRG cells were prepared using established methods. Briefly, cryopreserved HepaRG cells were thawed, plated at a density of approximately 100,000 cells/well in HepaRG Thaw, Plate, and General Purpose media (HPRG770, Thermo Fisher Scientific), and incubated for 48 hours. 0.5% DMSO was selected as vehicle control to balance the requisite need of DMSO in HepaRG cultures to maintain differentiation (for example, baseline metabolism, proportions of hepatocytes vs. cholangiocytes), while enabling further hepatic receptor pathway activation (for example, PXR and CAR) in response to chemical exposure. 48 hours after plating, the culture medium was replaced with HepaRG Serum-Free Incudtion Media. Cells were exposed to each test chemical in duplicate and maintained in CO2 incubators for another 48 hours. Chemical plates were thawed to room temperature and 200x concentrations of treatment groups were prepared. 8-point conentration-reponse curves were made with the highest exposure at 100 uM, followed by half-log dilutions, all in 0.5% DMSO. Each test plate contained variouse controls, induction positive controls (1mM phenobarbital), cytotoxicity positive controls ([…] aflatoxin B1), vehicle controls (0.5% DMSO), and total lysis controls (0.5% DMSO). Cell morphology images were taken using an Essen IncuCyte FLR automated microscope, with six 96-well plates imaged in about 24 minutes. Images were captured and exported and JPEG files. Spent culture media was transfered to black-well plates for the LDH assay, and remaining media was sorted at -80 C for later use. Cells were treated with RLT buffer and frozen until shipped for gene expression analysis. Total RNA was isolated from the cell suspension in 75 uL of Buffer RLT (Qiagen, Germantown, MD 20874) by Quintiles/Expression Analysis (Durham, NC) using a custom isolation procedure. Total RNA from each plate well was transferred to a preamplification plate. Fluidigm's 96.96 Dynamic ArrayTM (Fluidigm, Amsterdam, the Netherlands) technology was used for gene expression analyses by quantitative reverse transcription polymerase chain reaction (qRT-PCR, performed by Quintiles/Expression Analysis, Durham, NC)89. Standard TaqManTM Assays (Applied Biosystems/ThermoFisher Scientific, Foster City, CA) were used to assess the expression of 93 genes selected based on their selectivity and sensitivity to important hepatic receptors known to be modulated by environmental chemicals; importance in human hepatocyte functionality; and hepatotoxicity. […]

Row | SMILES | outcome | AC50
1 | COc1ccc(/C=C/S(=O)(=O)NC(=O)c2ccc(C)cc2Cl)cc1 | inactive | –
2 | CCOCCO | inactive | –
3 | CCOC(=O)CC(CC(=O)OCC)(OC(C)=O)C(=O)OCC | inactive | –
4 | CCC(C)(C)C(=O)O[C@H]1C[C@@H](C)C=C2C=C[C@H](C)[C@H](CC[C@@H]3C[C@@H](O)CC(=O)O3)[C@H]21 | – | 25.4 µM (active)
5 | CN(C)c1ccc(N=NS(=O)(=O)O)cc1 | – | 11.1 µM (active)
6 | CCn1nc(Cc2ccccc2)cc1C1CCN(C[C@H]2C[C@H](N(C)[C@@H](C(=O)O)C(C)C)C[C@@H]2c2cccc(F)c2)CC1 | inactive | –
7 | CCCCCCc1ccc(O)cc1O | inactive | –
8 | CCCCC(CC)COC(=O)CCCCCCCCC(=O)OCC(CC)CCCC (stereo not given) | inactive | –
9 | CCN(C(=O)c1cc(C)cc(OC[C@H](C)Nc2ccncc2)c1)C(C)C | – | 6.4 µM (active)
10 | Cn1c(=O)cc(Oc2ccc(F)cc2F)c2cnc(NCC(C)(C)O)nc21 | inactive | –
11 | O=c1[nH]c2ccc(S(=O)CCN3CCC(Cc4ccc(F)cc4)CC3)cc2o1 (stereo not given) | – | 85.5 µM (active)
12 | O=C(O)c1cc(N=Nc2ccc(S(=O)(=O)Nc3ccccn3)cc2)ccc1O | inactive | –
13 | C=CCCCCCCCCC(=O)O | inactive | –
14 | CCCCC(CC)COC(=O)c1ccc(C(=O)OCC(CC)CCCC)cc1 (stereo not given) | inactive | –
15 | CN(C)c1ccc(Cc2ccc(N(C)C)cc2)cc1 | – | 19.5 µM (active)
16 | O=C1CCCCCN1 | inactive | –
17 | CCOc1cccc(-n2cc(C(=O)N3CCN(c4cc(C(=O)O)c5ccccc5c4)CC3)nc2-c2ccc(C)cc2)c1 | – | 26.3 µM (active)
18 | CCOC(=O)c1ccc(C2CCC(NC[C@H](O)COc3ccc(O)c(NS(C)(=O)=O)c3)CC2)cc1 (stereo not given in full) | inactive | –
19 | CCNc1ccccc1 | inactive | –
20 | COc1cccc(-c2ccc(/C=C\CN3CCCCCC3)cc2Cl)c1 | inactive | –

Row | SMILES | outcome | AC50
21 | COC(=O)c1ccccc1O | inactive | –
22 | C=CC(=C)CCC=C(C)C | inactive | –
23 | COC(=O)c1c(Cl)c(Cl)c(C(=O)OC)c(Cl)c1Cl | inactive | –
24 | CCCCCCCCCCCCc1ccccc1 | inactive | –
25 | CCc1cc(SCc2sc(-c3ccc(C(F)(F)F)cc3)nc2CN2CCN(c3ccc(OC)cc3)CC2)ccc1OCC(=O)O | inactive | –
26 | CC1=CC(=O)CC(C)(C)C1 | inactive | –
27 | CNS(=O)(=O)c1cc(C(=O)N2CCC(CCN3C4CCC3CC(n3c(C)nc5ccccc53)C4)(c3cccc(F)c3)CC2)c(Cl)cc1F (stereo not given) | inactive | –
28 | COc1ccc2sc(C(=O)Nc3nnn[nH]3)c(OC(C)C)c2c1 | – | 50 µM (active)
29 | O=C(NS(=O)(=O)/C=C/c1ccccc1)c1ccc(F)cc1Cl | – | 0.502 µM (active)
30 | O=C1OC(=O)C2C3C=CC(C3)C12 (stereo not given) | inactive | –
31 | Fc1ccccc1[C@@H](F)COC1CCC(Nc2ncnc3[nH]ncc23)CC1 (stereo not given in full) | inactive | –
32 | CC(C)=CCCC(C)=CC=O | inactive | –
33 | COCCOc1cc2cc(C(=O)NC3CCN(C(C)C)CC3)n(CC(=O)Nc3ccc(Cl)cn3)c2cn1 | – | 51.5 µM (active)
34 | CCCN(C1CCN(C(=O)C2CCNCC2)CC1)[C@@H]1CCc2ccc(OC)cc2C1 | – | 80.1 µM (active)
35 | CC(C)CC(C)(O)C#CC(C)(O)CC(C)C (stereo not given) | inactive | –
36 | CC(C)CCCCCCCOC(=O)CCCCC(=O)OCCCCCCCC(C)C | inactive | –
37 | Cc1ccc(O)cc1 | inactive | –
38 | O=C(O)c1cccc(Oc2ccccc2)c1 | inactive | –
39 | CC(C)=CCCC(C)CCO (stereo not given) | inactive | –
40 | CNCc1ccc(NC(=O)c2c[nH]c3c2C(=O)CCC3)cc1 | inactive | –
